# Data reported in PubChem BioAssay AID1347420 (Sanford-Burnham Center for Chemical Genomics, 2020).
# The campaign covered roughly 1,300 compounds. About 980 (75%) were called active. About 4% were inconclusive and are not listed. Some of the results follow.
# Target: Sulfhydryl oxidase 1 (Homo sapiens) (UniProt O00391)
# Assay: QSOX1 enzyme inhibitors, primary screen, biochemical, HyperBlu H2O2 luminescence, HTS (AID 1347420); also: values above 100% were filed as inconclusive
# Conditions: recombinant QSOX1, HyperBlu H2O2 luminescence; at 12.5 µM; hits give high values; active = any value above zero
# Sulfhydryl oxidase 1 (Homo sapiens), sequence (O00391 whole entry, looked up): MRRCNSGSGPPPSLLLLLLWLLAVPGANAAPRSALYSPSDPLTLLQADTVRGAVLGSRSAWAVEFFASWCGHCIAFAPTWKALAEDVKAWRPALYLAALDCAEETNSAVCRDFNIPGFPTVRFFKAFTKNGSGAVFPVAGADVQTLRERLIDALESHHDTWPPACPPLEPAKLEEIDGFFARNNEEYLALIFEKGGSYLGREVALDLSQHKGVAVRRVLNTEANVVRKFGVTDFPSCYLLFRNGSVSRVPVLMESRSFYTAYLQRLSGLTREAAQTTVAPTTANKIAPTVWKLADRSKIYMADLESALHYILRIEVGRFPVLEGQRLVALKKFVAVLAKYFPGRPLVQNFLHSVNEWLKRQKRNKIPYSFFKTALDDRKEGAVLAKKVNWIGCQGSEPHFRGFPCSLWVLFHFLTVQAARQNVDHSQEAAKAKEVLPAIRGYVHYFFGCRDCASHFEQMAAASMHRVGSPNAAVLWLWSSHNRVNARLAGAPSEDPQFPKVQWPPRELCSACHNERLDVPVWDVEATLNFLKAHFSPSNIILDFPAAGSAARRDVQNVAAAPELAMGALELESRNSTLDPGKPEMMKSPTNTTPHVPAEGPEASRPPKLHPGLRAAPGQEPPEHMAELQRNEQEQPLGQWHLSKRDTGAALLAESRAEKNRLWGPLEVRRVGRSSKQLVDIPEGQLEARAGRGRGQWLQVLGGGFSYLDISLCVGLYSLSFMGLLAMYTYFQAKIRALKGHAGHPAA
row,Structure (SMILES),inhibition
1,CCN(CC)CCCCCCCCOC(=O)c1cc(OC)c(OC)c(OC)c1,17.3% (active)
2,NCCNC(=O)c1ncsc1-c1cccc(F)c1,-11.5% (inactive)
3,O=C(O)C1CCCN(CCC=C(c2ccccc2)c2ccccc2)C1 (centres undefined),3.5% (active)
4,O=C(Nc1ccccc1)c1cc([N+](=O)[O-])ccc1Cl,35.3% (active)
5,Cc1cc2c(C(C)C)c(O)c(O)c(C=O)c2c(O)c1-c1c(C)cc2c(C(C)C)c(O)c(O)c(C=O)c2c1O,74.3% (active)
6,NC[C@@H]1O[C@H](c2ccccc2)Cc2c1ccc(O)c2O,71.1% (active)
7,CCSC(=N)N,3% (active)
8,COC(=O)[C@@H](N)Cc1ccc(O)c(O)c1,48.2% (active)
9,CC(C)NCC(O)COc1ccc(CC(N)=O)cc1 (centres undefined),7.4% (active)
10,CC(=O)N[C@@H](Cc1c[nH]c2ccccc12)C(=O)OCc1cc(C(F)(F)F)cc(C(F)(F)F)c1,4.9% (active)
11,S=C(Nc1ccccc1)Nc1nccs1,35.5% (active)
12,C[C@H]1O[C@@H](n2cc(F)c(=O)[nH]c2=O)[C@H](O)[C@@H]1O,20% (active)
13,N=C(N)c1ccc(N)cc1,-0.4% (inactive)
14,COC(=O)C1=C(C)NC(C)=C(C(=O)OC(C)(C)CN(C)CCC(c2ccccc2)c2ccccc2)C1c1cccc([N+](=O)[O-])c1 (centres undefined),21.8% (active)
15,C=CCN1CCc2cc(O)c(O)cc2C(c2ccccc2)C1 (centres undefined),76.8% (active)
16,CN1[C@@H](CC(=O)c2ccccc2)CCC[C@H]1C[C@H](O)c1ccccc1,15.5% (active)
17,C=C/C(C)=C/[C@@]1(C)SC(=O)C(C)=C1O,13.4% (active)
18,CN(C)CCCN1c2ccccc2Sc2ccc(Cl)cc21,98.2% (active)
19,NCCC1CCCC(CCN)N1 (centres undefined),6.6% (active)
20,COC1=C(OC)C(=O)c2ccccc2C1=O,37.3% (active)
21,N=c1ccn2c(n1)OC1C(O)[C@@H](CO)O[C@H]12 (some centres undefined),6.1% (active)
22,COC(=O)Nc1nc2ccc(C(=O)c3cccs3)cc2[nH]1,12.3% (active)
23,CCCC1O[C@@H]2C[C@H]3[C@@H]4CCC5=CC(=O)C=C[C@]5(C)[C@H]4[C@@H](O)C[C@]3(C)[C@]2(C(=O)CO)O1 (some centres undefined),4.1% (active)
24,O=C(O)/C=C/C(O)c1ccc(Cl)cc1 (centres undefined),-40.2% (inactive)
25,CCN(CC)CCOC(=O)c1cc(Cl)c(N)cc1OC,7.6% (active)

row,Structure (SMILES),inhibition
1,N[C@@H](CCC(=O)N[C@H](CSN=O)C(=O)NCC(=O)O)C(=O)O,15.7% (active)
2,CNCC[C@H](Oc1ccc(C(F)(F)F)cc1)c1ccccc1,0.1% (active)
3,CC(C(=O)O)c1cccc(C(=O)c2ccccc2)c1 (centres undefined),8.2% (active)
4,CC(=O)N[C@@H](CS)C(=O)O,43.1% (active)
5,c1cnc(N2CCN(Cc3ccc4c(c3)OCO4)CC2)nc1,-5.6% (inactive)
6,N[C@@H](Cc1ccc(F)cc1)C(=O)O,-2.9% (inactive)
7,Nc1ccc(N2C(=O)c3ccccc3C2=O)c(Cl)c1,7.7% (active)
8,N[C@H](C(=O)O)[C@H]1C[C@@H]1C(=O)O,20.9% (active)
9,O=c1c2ccccc2nc2n1CCc1c-2[nH]c2ccccc12,5.7% (active)
10,C#CCN1C(C)=C(C(=O)OC)C(c2cccc([N+](=O)[O-])c2)C(C(=O)OCC)=C1C (centres undefined),7.8% (active)
11,Cc1oncc1C(=O)Nc1ccc(C(F)(F)F)cc1,-3.1% (inactive)
12,O=C(O)C1CCNCC1,1.7% (active)
13,NCC(O)c1ccc(O)c(O)c1 (centres undefined),43.6% (active)
14,C(=C\c1ccccc1)/CN1CCN(C(c2ccccc2)c2ccccc2)CC1,-9.7% (inactive)
15,CC1=NS(=O)(=O)c2cc(Cl)ccc2N1,34.8% (active)
16,N[C@H](C(=O)O)c1cc(O)cc(O)c1,5.6% (active)
17,Cn1cnc([N+](=O)[O-])c1Sc1ncnc2nc[nH]c12,19.5% (active)
18,CC(N)C1CCC(C(=O)Nc2ccncc2)CC1 (centres undefined),23% (active)
19,N[C@@H](Cc1ccc(O)c(I)c1)C(=O)O,14.8% (active)
20,CC(C)C[C@H](NC(=O)[C@H](O)[C@H](N)Cc1ccccc1)C(=O)O,-3.8% (inactive)
21,CCN(CC)CCNC(=O)c1ccc(NC(C)=O)cc1,-4.7% (inactive)
22,CC(C)(C)C(=O)Oc1ccc(S(=O)(=O)Nc2ccccc2C(=O)NCC(=O)O)cc1,18.6% (active)
23,NCCCC(=O)O,25.9% (active)
24,O=C1N=C(O)C(c2ccccc2)(c2ccccc2)N1,-13.4% (inactive)
25,CCn1c(=O)[nH]c2cc(Cl)c(Cl)cc21,20.4% (active)

row,Structure (SMILES),inhibition
1,Oc1ccc(/C=C/c2cc(O)cc(O)c2)cc1,78% (active)
2,N#Cc1cc2nc(O)c(O)nc2cc1[N+](=O)[O-],69.8% (active)
3,O=P(O)(O)C(Cl)(Cl)P(=O)(O)O,-4.1% (inactive)
4,CCN(CC)CCOC(=O)c1ccc(N)cc1,-5.5% (inactive)
5,COC(=O)C(N)Cc1ccc(Cl)cc1 (centres undefined),-8.3% (inactive)
6,NC1CCN(c2cccc(Cl)n2)CC1,4.2% (active)
7,Nc1nc2ccc(Cl)cc2c2nc(-c3ccco3)nn12,27.7% (active)
8,CCN(CC)CCCC(C)Nc1ccnc2cc(Cl)ccc12 (centres undefined),4.6% (active)
9,O=C(CCCN1CCC(O)(c2cccc(C(F)(F)F)c2)CC1)c1ccc(F)cc1,1.8% (active)
10,O=c1[nH]c2ccccc2c2ccccc12,10.9% (active)
11,C=Cc1c(C)c2cc3[nH]c(cc4nc(cc5nc(cc1[nH]2)C(C)=C5CCC(=O)O)C(CCC(=O)O)=C4C)c(C)c3C=C,29.8% (active)
12,N=C(N)SCCN,-3.9% (inactive)
13,Cn1c(=O)c2[nH]cnc2n(C)c1=O,20.2% (active)
14,N=C(N)c1ccc(OCCCCCOc2ccc(C(=N)N)cc2)cc1,14.9% (active)
15,O=C(OCCN1CCOCC1)C1(c2ccccc2)CCCCC1,14.9% (active)
16,O=c1[nH]ccc2c(O)cccc12,41.9% (active)
17,CCCCCCCCCCCCCCCC(=O)NCCO,8.6% (active)
18,CCCCNc1c(C(=O)OCC)c(C)nc2c1cnn2CC,12.7% (active)
19,CN1CCc2cc(Cl)c(O)cc2[C@@H](c2ccccc2)C1,35.8% (active)
20,CC(C)Cc1ccc(C(C)C(=O)O)cc1 (centres undefined),-0.2% (inactive)
21,CCCCNc1ccc(C(=O)OCCN(C)C)cc1,9.2% (active)
22,COc1cc2ncnc(Nc3cccc(Cl)c3)c2cc1OC,0.4% (active)
23,Nc1ncn([C@@H]2O[C@H](CO)[C@H](O)C2O)c(=O)n1 (some centres undefined),21.3% (active)
24,CN1CCc2cc(O)c(O)cc2C(c2ccccc2)C1 (centres undefined),67.4% (active)
